PAX8 inh HTS – PAX8 transcriptional activity inhibition | RMG-I TPO-luciferase reporter, SteadyGlo, 24 h | inhibition, % at 12.6 µM | 1.2% of 360,000 active | AID 652154;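 active = mean replicate inhibition at least 60% with every replicate also reaching 60%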;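 also: luciferase light reporting Pax8 driven TPO promoter activity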
PGC1a acetyl inh – PGC1a acetylation modulation, inhibitor mode | U2OS PGC1a acetylation, AlphaScreen anti-acetyl-lysine; with virally co-expressed GCN5 acetyltransferase | inhibition, % at 15.6 µM | 0.17% of 350,000 active | AID 651687;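 active = every replicate shows inhibition of at least 40%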
rRNA inh HTS – selective bacterial rRNA inhibition in E. coli. E. coli WT GFP vs humanized-ribosome RFP mutants, fluorescence, 24 h; hits give low values; DMSO median 0, no signal -100. GFP signal change (wild-type ribosome), % (concentration not given with the values). 1.6% of 350,000 active;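 active = significant combined selectivity score with lowered wild-type GFP, culture density cut under 30%, mutant RFP and density less affected; inactive = any of these conditions unmet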
EWS-Fli block – EWS/Fli transcriptional activity inhibition; A673 NR0B1-luciferase reporter, viability-normalised; inhibition, % at 12.6 µM; 0.67% of 350,000 active;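 active = mean inhibition of at least 50% after viability correction, with every replicate also passing that limit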;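 also: firefly luciferase signal divided by Alamar Blue viability fluorescence both relative to DMSO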
SIRT5 inh – blocks human SIRT5 desuccinylation of peptide; Q9NXA8; 1.1% of 330,000 active; Purified SirT5, succinyl-peptide AMC, trypsin-coupled fluorescence; inhibition, % at 15 µM; AID 652115; in the data active = inhibition above about 15%
Target sequence (Q9NXA8 whole entry, looked up): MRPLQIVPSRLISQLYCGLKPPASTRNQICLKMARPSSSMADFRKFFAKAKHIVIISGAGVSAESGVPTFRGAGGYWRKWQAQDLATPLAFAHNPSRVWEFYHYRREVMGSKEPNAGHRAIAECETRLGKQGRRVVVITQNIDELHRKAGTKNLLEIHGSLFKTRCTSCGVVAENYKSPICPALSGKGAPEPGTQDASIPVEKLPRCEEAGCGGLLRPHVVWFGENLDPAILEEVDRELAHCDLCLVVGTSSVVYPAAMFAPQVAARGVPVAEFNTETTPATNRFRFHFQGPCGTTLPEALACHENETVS
LGR2 inh – inhibitors of bursicon-induced Drosophila LGR2 receptor cAMP signaling; HEK293 LGR2, CRE-luciferase, bursicon-stimulated, 4 h; inhibition, % at 9.99 µM; 0.35% of 380,000 active; AID 720647;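 active = drop in luminescence signal, shown as inhibition above about 50% in the replicate tests, limit read from the data, passing the limit was not always enough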;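 also: agonist challenge used bursicon conditioned medium at about half maximal strength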
A number is an active result; 0 = inactive; ? = inconclusive; - = no result given. Compounds with a hit are over-represented: about 3.4% of the library has one in this group of screens.

SMILES	PAX8 inh HTS	PGC1a acetyl inh	rRNA inh HTS	EWS-Fli block	SIRT5 inh	LGR2 inh
COC(=O)C1=NNC(C(=O)c2ccco2)C1c1ccccc1 (stereo not drawn)	0	-	0	0	22	0
CNC(=O)C[C@H]1CC[C@H]2[C@@H](COC[C@H](O)CN2S(=O)(=O)c2ccc(Oc3ccccc3)cc2)O1	0	0	0	0	0	0
O=C(NC1CCCCC1)N1CC(=O)N2[C@H](CO)[C@H](c3ccc(/C=C/c4ccccc4)cc3)[C@H]2C1	0	0	0	0	0	0
COc1cccc(-c2ccc([C@H]3[C@@H](CO)N(C(=O)Cc4ccccc4)[C@H]3C#N)cc2)c1	91	0	0	0	0	0
C=C1C(=O)[C@@]23[C@H](O)C[C@@H]4C(C)(C)CC[C@H](O)[C@]4(C)[C@@H]2C[C@H](O)[C@@H]1[C@H]3O	97	-	0	0	-	0
C[C@@H]1CN([C@@H](C)CO)C(=O)c2cc(NS(=O)(=O)c3ccccc3)ccc2O[C@@H](C)CCCCO[C@@H]1CN(C)C(=O)c1ccncc1	0	0	0	0	0	0
OC[C@@H]1[C@H](c2ccccc2)C2(CN(Cc3nccs3)C2)N1Cc1cccnc1	0	0	0	0	20	0
CCOC(=O)C(C)(C)N(Cc1ccc(C)cc1)S(=O)(=O)c1ccc(Cl)c([N+](=O)[O-])c1	0	-	-	72.6	0	-
COc1ccc2c3c([nH]c2c1)[C@@H](CO)N(C(=O)c1cccnc1)CC31CCN(C(=O)NC(C)C)CC1	-	0	0	0	-	0
COc1ccccc1/C=C1\SC(=S)N(CCC(=O)NC2=NCCS2)C1=O	0	-	0	0	0	-
O=C(O)c1ccc(S(=O)(=O)Nc2cccc(CP(=O)(c3ccccc3)c3ccccc3)c2)cc1	0	0	0	0	0	0
Cn1c(=O)c(C(=O)NNC(=O)c2ccccc2F)c(O)c2ccccc21	0	0	0	0	0	0
COc1ccc(CN(C)C[C@H]2Oc3ccc(NC(=O)Nc4ccc(C(F)(F)F)cc4)cc3C(=O)N([C@@H](C)CO)C[C@@H]2C)cc1	-	0	0	0	0	0
O=C1CCC/C(=N\NC(=O)c2ccc(CSc3cccc4cccnc34)cc2)C1	0	0	-21	0	0	0
Cc1cc(C(=O)CSc2nc3ccccc3[nH]2)c(C)n1C	0	-	-	-	-	-
OC[C@H]1[C@H](c2ccc(-c3cccnc3)cc2)[C@H]2CN(CC3CCOCC3)CCCCN21	0	0	-	0	0	-
CCN(c1ccccc1)S(=O)(=O)c1cccc(C(=O)NCC(c2ccc(F)cc2)N2CCOCC2)c1 (stereo not drawn)	0	0	-25.3	0	0	0
Cc1noc(C)c1S(=O)(=O)Nc1ccc2c(c1)C(=O)N([C@H](C)CO)C[C@H](C)[C@H](CN(C)Cc1ccc(C(F)(F)F)cc1)OCCCC[C@@H](C)O2	0	0	0	-	0	0
CC(C)NC(=O)N(C)C[C@@H]1Oc2c(cccc2N(C)C)C(=O)N(C)C[C@@H]1C	-	-	0	-	-	-
CC(=O)c1cc(N2CCC(C(=O)O)CC2)ccc1[N+](=O)[O-]	0	0	0	0	0	0
O=C(Nc1nnc(-c2ccccn2)o1)c1cccc(Cl)c1	0	0	-54	0	0	0
COc1cc(/C=N/Nc2nnc3c(n2)[nH]c2ccccc23)ccc1O	80.2	0	0	0	0	-
Cc1cc(C(=O)COC(=O)c2ccccc2O)c(C)n1CC1CCCO1 (stereo not drawn)	81.3	0	0	84.3	0	99.8
CC(C)n1cnc2c(N(C)c3cccc(Cl)c3)nc(N(CCO)CCO)nc21	0	0	-33.2	0	0	0
C/C(=N/Nc1ccc(C(=O)O)cc1)c1ccc2c(c1)Nc1ccccc1S2	0	0	0	0	24	0
SMILES	PAX8 inh HTS	PGC1a acetyl inh	rRNA inh HTS	EWS-Fli block	SIRT5 inh	LGR2 inh
COc1ccc(NC(=O)N(C)C[C@@H]2Oc3ccc(NS(=O)(=O)c4ccc(OC)cc4)cc3CC(=O)N([C@@H](C)CO)C[C@H]2C)cc1	0	0	0	0	0	0
O=C(Nc1nnc(S(=O)(=O)Nc2ccccc2)s1)c1ccccc1Cl	0	0	0	0	0	0
Cc1nn(CC(=O)N(C)C)c(=O)c2ccccc12	0	0	0	-	19	0
Cc1c(CC(=O)O)c(=O)oc2cc3occ(-c4ccccc4)c3cc12	0	0	-19	0	0	0
CSCCC1NC(=O)N(CC(=O)Nc2c(Cl)cc(Cl)cc2Cl)C1=O (stereo not drawn)	-	0	-	-	-	-
CC(=O)N(C)C[C@@H]1Oc2cc(C3=CCCC3)ccc2S(=O)(=O)N([C@H](C)CO)C[C@H]1C	-	0	0	0	0	0
O=C(COC(=O)c1ccccc1)Nc1ncc([N+](=O)[O-])s1	0	0	0	0	21	0
CCC(=O)c1ccc(OCC(=O)Nc2nc(C)cs2)cc1	0	0	-26.9	0	-	0
O=C(CC(C(=O)O)c1c[nH]c2ccccc12)c1ccccc1 (stereo not drawn)	0	81	0	0	17	0
COc1ccc(/C(C)=N/Nc2cccc(C(=O)O)c2)cc1OC	0	-	0	0	0	0
Cc1ccc(C(=O)c2cc([N+](=O)[O-])ccc2N2CCCCC2)cc1	88	-	-	-	-	0
C/C=C/c1ccc([C@@H]2[C@@H](CO)N(C(C)=O)C23CN(C(=O)NC2CCCC2)C3)cc1	0	0	0	0	0	0
O=C(c1cc([N+](=O)[O-])ccc1N1CCCC1)N1CCCC1	0	?	0	0	16	0
CCN(CC)CC(=O)Nc1sc(C)c(C)c1C(=O)c1ccc(C)cc1	0	0	-24	0	0	0
O=C(O)c1cc(N/N=C/c2ccc3c(c2)OCCO3)ccc1Cl	0	-	0	0	0	71
COc1ccccc1S(=O)(=O)Nc1cc(S(=O)(=O)N2CCCCC2)ccc1N1CCOCC1	0	0	-27.9	0	17.3	0
CN(C)C(=O)c1ccc(-c2ccc([C@H]3[C@H](CO)N4CCCCN(CCC(F)(F)F)C[C@@H]34)cc2)cc1	0	0	0	0	33	0
Cc1noc(C)c1NC(=O)N(C)C[C@@H]1OCCCC[C@@H](C)Oc2ccc(NC(=O)Nc3ccc4c(c3)OCO4)cc2C(=O)N([C@@H](C)CO)C[C@H]1C	0	0	0	0	0	0
CC(C)(C)S(=O)N1Cc2cc(C(=O)O)nc(-c3cccc(C#CCC4CCCC4)c3)c2[C@H]1CCO (stereo partly drawn)	-	-	0	-	-	-
C[C@H]1CN([C@@H](C)CO)C(=O)c2cc(-c3ccc(F)cc3)cnc2O[C@H]1CN(C)C(=O)c1ccncc1	-	0	0	0	-	0
C[C@@H]1CCCCO[C@H](CN(C)C(=O)Nc2ccc3c(c2)OCO3)[C@H](C)CN([C@H](C)CO)C(=O)c2cc(NC(=O)NC3CCCCC3)ccc2O1	0	0	0	0	-	0
COc1ccc(NC(=O)Nc2ccc3c(c2)C(=O)N([C@H](C)CO)C[C@H](C)[C@H](CN(C)S(=O)(=O)c2ccc(F)cc2)OCCCC[C@@H](C)O3)cc1	0	0	0	0	0	0
O=[N+]([O-])c1ccc2c(c1)C(=NO)c1cc(F)ccc1-2	0	-	0	0	0	0

Assay outcomes from PubChem BioAssay.
